Where “and” joins values, the source holds several entries; their conditions need not be identical. Equal entries are not always repeated. Inconclusive results are not listed. Where a call stands in place of a potency, no number is given. The source holds several records for some structures; these can differ, active in one and inactive in another. Calls of active or inactive are those of the source. Unless noted, the call rests on the fitted dose curve; in most records, active means well fitted curve in either direction with a large enough effect (not every such curve was filed as active); inconclusive means small, poorly fitted or top-dose-only effect, or another doubt; inactive means flat fitted curve, though single readings scatter.
How the values were obtained:
[1] = AP1 Signaling Pathway (AID 357); conditions: ME-180 AP-1-bla reporter, EGF-induced, beta-lactamase ratio, 5 h;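 further: ME-180 reporter cells stimulated with EGF at its EC50 level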
Procedure, shortened: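 First, ME-180 AP-1-bla cells were cultured overnight at 37 °C in low-serum Opti-MEM. Next, titrated compounds with EC50 EGF were incubated 5 hours. Finally, CCF4 was added for 2.5 hours and the 460/530 nm ratio recorded.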

[2] = NFAT Signaling Pathway (AID 444); conditions: Jurkat NFAT-bla M1, carbachol, beta-lactamase ratio, 5 h;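 further: carbachol stimulus at about its EC50 of 1 µM final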
Procedure, shortened: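 Read-out: CCF4 FRET ratio (460 nm/530 nm) after 1 h RT dye loading, used for %activity and AC50 from titration series. Cells: Jurkat NFAT-β-lactamase/M1 line, treated with compound plus 1 uM carbachol for 5 h, 37 °C.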

[3] = Stat Signaling Pathway (AID 446); conditions: ME-180 (cervical carcinoma) SIE beta-lactamase reporter, IL-6 stimulated, 5 h;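 further: ME-180 cervical cancer cells given 40 pM IL-6 alongside compound; SIE-controlled beta-lactamase reporter measured as 460/530 nm FRET emission ratio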
Procedure, shortened: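 IL-6/STAT signaling read in ME-180 cells via an SIE beta-lactamase reporter. Stimulus was 40 pM IL-6 (its AC50) for 5 hrs, so both activation and inhibition register.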

[4] = target: Glucocorticoid receptor (Homo sapiens) (UniProt P04150); assay: GR-GFP Redistribution (AID 450;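 active means compounds whose dose series gives a full or clear partial fitted curve of increased nuclear translocation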; further: potency means the concentration at half of the fitted maximal effect); conditions: U2OS GR-GFP nuclear translocation, laser cytometry, 2 h
Sequence of Glucocorticoid receptor (Homo sapiens) (P04150 whole entry, looked up, the tested form may be a part): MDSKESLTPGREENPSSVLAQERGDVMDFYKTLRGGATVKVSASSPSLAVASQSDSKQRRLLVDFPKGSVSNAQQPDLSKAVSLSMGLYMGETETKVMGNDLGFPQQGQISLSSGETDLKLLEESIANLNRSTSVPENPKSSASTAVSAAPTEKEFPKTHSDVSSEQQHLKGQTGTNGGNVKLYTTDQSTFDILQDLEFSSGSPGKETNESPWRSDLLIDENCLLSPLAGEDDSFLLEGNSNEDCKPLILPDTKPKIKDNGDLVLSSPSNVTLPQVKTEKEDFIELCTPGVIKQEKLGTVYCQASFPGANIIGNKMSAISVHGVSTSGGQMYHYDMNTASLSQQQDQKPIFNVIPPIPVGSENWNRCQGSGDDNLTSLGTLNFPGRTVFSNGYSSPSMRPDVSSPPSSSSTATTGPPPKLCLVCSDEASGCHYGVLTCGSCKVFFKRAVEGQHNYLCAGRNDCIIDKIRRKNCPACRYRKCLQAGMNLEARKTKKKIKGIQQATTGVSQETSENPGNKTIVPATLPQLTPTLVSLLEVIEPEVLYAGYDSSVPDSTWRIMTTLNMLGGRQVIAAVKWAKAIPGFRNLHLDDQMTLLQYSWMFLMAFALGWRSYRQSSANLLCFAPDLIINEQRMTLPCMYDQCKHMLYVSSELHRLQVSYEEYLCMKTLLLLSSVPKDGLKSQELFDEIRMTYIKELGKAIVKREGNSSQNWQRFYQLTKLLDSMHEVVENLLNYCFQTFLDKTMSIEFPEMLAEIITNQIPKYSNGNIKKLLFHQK

[5] = target: Glucocorticoid receptor (Homo sapiens) (UniProt P04150); assay: GR-EFC Redistribution (AID 451; calls by dose curve; further: potency means the concentration at half of the fitted maximal effect); conditions: CHO-K1 GR-EFC translocation, beta-gal luminescence, 2 h
Procedure, shortened: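 Translocation of GR-ED fusion to nuclear EA restores b-gal, read by luminescence after 1 h room-temperature detection. Engineered CHO-K1 biosensor cells, 1,000/well, exposed 2 h at 37 C to titrations up to 46 uM final.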

[6] = target: Mitogen-activated protein kinase 10 (Mus musculus) (UniProt Q61831); assay: JNK3 AlphaScreen Assay (AID 530);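 further: kinase came from lysate of stimulated human HepG2 cells; signal reports phosphorylation of biotinylated GST-cJun 1-79 at Ser73 with 10 µM ATP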
Procedure, shortened: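 Compound titrations were preincubated 15 minutes at room temperature with substrate, antibody and pre-activated JNK3-containing HepG2 lysate. Reactions were started with 10 uM ATP and stopped with EDTA-containing bead buffer for AlphaScreen detection.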

[7] = target: 3',5'-cyclic-AMP phosphodiesterase 4B (Homo sapiens) (UniProt Q07343); assay: qHTS Assay for Inhibitors of PDE-IV (AID 607; active means well fitted activation curve with a large enough effect in the main read-out, with a control signal flat, not every such curve was filed as active; further: potency means the concentration at half of the fitted maximal effect)
Sequence of 3',5'-cyclic-AMP phosphodiesterase 4B (Homo sapiens) (Q07343 whole entry, looked up): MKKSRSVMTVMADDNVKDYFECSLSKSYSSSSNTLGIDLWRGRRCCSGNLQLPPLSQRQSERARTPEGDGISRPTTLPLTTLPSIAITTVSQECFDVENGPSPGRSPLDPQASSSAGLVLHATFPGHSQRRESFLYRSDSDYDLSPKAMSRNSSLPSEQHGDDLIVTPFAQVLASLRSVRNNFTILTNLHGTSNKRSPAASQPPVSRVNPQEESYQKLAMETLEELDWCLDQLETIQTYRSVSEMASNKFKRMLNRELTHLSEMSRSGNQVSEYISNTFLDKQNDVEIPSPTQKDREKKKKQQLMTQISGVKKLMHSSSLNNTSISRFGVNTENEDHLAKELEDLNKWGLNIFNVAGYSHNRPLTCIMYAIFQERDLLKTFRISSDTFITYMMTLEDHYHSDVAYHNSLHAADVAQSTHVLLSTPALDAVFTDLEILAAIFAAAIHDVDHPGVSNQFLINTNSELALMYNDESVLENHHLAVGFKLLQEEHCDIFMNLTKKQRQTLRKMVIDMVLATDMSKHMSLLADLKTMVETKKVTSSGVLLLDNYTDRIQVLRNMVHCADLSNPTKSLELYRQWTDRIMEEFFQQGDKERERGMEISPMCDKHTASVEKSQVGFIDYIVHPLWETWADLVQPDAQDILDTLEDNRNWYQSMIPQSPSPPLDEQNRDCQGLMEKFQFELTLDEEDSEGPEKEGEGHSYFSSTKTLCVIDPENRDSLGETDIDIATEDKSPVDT
Procedure, shortened: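 Live HEK293 cells with a modified cyclic nucleotide-gated (CNG) channel report intracellular cAMP via membrane-potential dye fluorescence (ex 535/em 590 nm). Endogenous PDE-IV was targeted. Compounds were tested at up to 22.9 uM final; RO 20-1724 100 uM served as control.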

[8] = target: Cytochrome P450 1A2 (Homo sapiens) (UniProt P05177); assay: p450-cyp1a2 (AID 410; calls by dose curve)
Sequence of Cytochrome P450 1A2 (Homo sapiens) (P05177 whole entry, looked up): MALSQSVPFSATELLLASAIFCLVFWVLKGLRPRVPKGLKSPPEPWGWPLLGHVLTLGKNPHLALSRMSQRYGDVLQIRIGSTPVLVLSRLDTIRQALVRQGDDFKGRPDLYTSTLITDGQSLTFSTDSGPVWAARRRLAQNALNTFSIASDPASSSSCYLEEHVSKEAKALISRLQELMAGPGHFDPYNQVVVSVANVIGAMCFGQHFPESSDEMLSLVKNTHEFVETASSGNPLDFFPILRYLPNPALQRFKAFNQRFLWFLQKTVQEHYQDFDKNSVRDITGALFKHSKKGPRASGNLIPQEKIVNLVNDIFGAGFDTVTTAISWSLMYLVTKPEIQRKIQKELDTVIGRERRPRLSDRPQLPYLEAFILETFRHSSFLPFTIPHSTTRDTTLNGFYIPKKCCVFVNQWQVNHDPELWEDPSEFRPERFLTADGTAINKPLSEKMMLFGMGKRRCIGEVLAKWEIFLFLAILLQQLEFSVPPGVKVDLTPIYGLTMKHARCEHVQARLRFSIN
Procedure, shortened: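 Luminescent readout of luciferin formed from Luciferin-ME by human CYP1A2; data normalized against complete inhibition by 57 uM furafylline. Enzyme 20nM, substrate 100uM at Km, 100mM KPO4 buffer, 60 min reaction at room temperature.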

[9] = target: Guanine nucleotide-binding protein G(i) subunit alpha-1 (Homo sapiens) (UniProt P63096); assay: qHTS Assay for Inhibitors of RGS12 GoLoco Motif Activity (Green Fluorophore) (AID 879; active means well fitted curve in the direction sought with a large enough effect; an effect the other way counts as inactive or inconclusive;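 further: negative values mean loss of peptide binding seen as reduced polarization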)
Sequence of Guanine nucleotide-binding protein G(i) subunit alpha-1 (Homo sapiens) (P63096 whole entry, looked up): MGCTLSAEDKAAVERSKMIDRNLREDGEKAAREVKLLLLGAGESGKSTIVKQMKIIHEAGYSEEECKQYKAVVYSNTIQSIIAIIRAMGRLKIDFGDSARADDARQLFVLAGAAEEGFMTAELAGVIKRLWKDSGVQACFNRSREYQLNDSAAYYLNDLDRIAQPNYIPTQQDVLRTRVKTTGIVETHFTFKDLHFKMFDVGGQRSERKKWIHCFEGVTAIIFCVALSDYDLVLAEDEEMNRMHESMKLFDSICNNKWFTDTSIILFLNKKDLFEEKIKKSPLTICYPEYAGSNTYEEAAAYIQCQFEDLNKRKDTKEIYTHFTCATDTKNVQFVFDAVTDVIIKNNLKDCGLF
Procedure, shortened: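 Fluorescence polarization assay: 50 nM Gαi1 with 10 nM FITC-labeled RGS12 GoLoco peptide in 10 mM Tris pH 7.5, 150 mM NaCl, 0.1 mM GDP, 0.05% NP40, 10 min at room temperature with compound.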

[10] = target: Cytochrome P450 2C9 (Homo sapiens) (UniProt P11712); assay: qHTS Assay for Inhibitors and Substrates of Cytochrome P450 2C9 (AID 883; active means well fitted curve in the direction sought with a large enough effect; an effect the other way counts as inactive or inconclusive; further: nearly all actives have a fitted effect of over 60% in size; further: potency means the concentration at half of the fitted maximal effect)
Sequence of Cytochrome P450 2C9 (Homo sapiens) (P11712 whole entry, looked up): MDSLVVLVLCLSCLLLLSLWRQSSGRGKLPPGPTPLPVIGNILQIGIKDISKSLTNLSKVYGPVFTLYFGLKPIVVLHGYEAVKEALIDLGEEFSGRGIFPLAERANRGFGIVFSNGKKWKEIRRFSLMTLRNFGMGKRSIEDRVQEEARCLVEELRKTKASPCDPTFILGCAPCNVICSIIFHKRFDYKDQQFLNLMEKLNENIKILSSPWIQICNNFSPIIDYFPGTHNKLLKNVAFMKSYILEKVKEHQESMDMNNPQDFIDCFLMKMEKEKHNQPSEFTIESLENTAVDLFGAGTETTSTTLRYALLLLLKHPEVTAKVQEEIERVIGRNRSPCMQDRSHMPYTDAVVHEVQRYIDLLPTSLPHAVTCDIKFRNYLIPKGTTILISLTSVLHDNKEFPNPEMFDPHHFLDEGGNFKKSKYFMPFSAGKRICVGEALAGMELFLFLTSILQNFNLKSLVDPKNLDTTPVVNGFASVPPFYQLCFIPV
Procedure, shortened: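 Luminescent read-out of deoxyluciferin hydroxylation, normalized to 57uM sulphaphenazole (AC100). Reaction: 10nM enzyme, 100uM Luciferin-H (equal to KM), 25mM KPO4, 10 min compound preincubation, then 60 min with NADPH regeneration, both at 37C.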

[11] = target: Muscarinic acetylcholine receptor M1 (Rattus norvegicus) (UniProt P08482); assay: qHTS Assay for Antagonists of Acetylcholine Muscarinic M1 Receptor: Measurement of IP-One Response (AID 944; active means well fitted curve in the direction sought with a large enough effect; an effect the other way counts as inactive or inconclusive; further: nearly all actives have a fitted effect of over 75% in size)
Sequence of Muscarinic acetylcholine receptor M1 (Rattus norvegicus) (P08482 whole entry, looked up): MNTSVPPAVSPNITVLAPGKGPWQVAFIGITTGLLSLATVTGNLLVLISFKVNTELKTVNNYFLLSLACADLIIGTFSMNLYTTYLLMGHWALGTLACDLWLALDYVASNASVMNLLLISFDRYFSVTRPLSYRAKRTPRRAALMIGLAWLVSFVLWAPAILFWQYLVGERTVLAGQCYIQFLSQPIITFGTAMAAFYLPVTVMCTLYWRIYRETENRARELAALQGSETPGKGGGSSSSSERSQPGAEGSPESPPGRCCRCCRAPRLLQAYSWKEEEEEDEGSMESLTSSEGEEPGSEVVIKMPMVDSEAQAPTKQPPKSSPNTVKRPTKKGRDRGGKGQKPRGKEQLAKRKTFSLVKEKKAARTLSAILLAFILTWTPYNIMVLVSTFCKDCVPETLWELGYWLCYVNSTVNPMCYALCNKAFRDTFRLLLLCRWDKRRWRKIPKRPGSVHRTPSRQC
Procedure, shortened: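 M1-CHO (rat), 2000 cells/well, overnight recovery; cpd 10 min; carbachol EC80 (200 nM), 30 min, HEPES buffer + 50 mM LiCl pH 7.4; IP-One HTRF, Ex 337, Em 620/665 nm.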

[12] = target: Pyruvate kinase (Leishmania mexicana) (UniProt Q27686); assay: qHTS Validation Assay for Inhibitors of Leishmania Mexicana Pyruvate Kinase (AID 945; active means well fitted curve in the direction sought with a large enough effect; an effect the other way counts as inactive or inconclusive)
Sequence of Pyruvate kinase (Leishmania mexicana) (Q27686 2-499 E452W): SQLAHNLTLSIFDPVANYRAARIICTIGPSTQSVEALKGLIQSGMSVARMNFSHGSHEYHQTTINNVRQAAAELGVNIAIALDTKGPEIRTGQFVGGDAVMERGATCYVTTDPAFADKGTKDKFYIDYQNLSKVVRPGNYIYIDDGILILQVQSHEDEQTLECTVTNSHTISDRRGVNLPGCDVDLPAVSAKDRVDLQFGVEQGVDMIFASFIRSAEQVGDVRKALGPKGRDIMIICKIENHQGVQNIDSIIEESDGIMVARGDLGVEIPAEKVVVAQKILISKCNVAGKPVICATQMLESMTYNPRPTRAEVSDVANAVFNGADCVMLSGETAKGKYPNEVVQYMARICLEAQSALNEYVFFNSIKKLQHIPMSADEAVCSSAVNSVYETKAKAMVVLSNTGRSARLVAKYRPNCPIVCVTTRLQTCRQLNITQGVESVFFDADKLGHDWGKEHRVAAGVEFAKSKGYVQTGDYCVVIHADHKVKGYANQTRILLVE
Procedure, shortened: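 The enzyme is a highly purified E451W mutant of LmPYK used at 0.2 nM. It converts 0.5 mM PEP and 0.1 mM ADP over 1 h at room temperature; product ATP is quantified by luciferase luminescence relative to DMSO controls.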

[13] = target: Pyruvate kinase PKM (Homo sapiens) (UniProt P14618); assay: qHTS Assay for Activators of Human Muscle Pyruvate Kinase (AID 954; active means well fitted curve in the direction sought with a large enough effect, not every such curve was filed as active)
Sequence of Pyruvate kinase PKM (Homo sapiens) (P14618 whole entry, looked up): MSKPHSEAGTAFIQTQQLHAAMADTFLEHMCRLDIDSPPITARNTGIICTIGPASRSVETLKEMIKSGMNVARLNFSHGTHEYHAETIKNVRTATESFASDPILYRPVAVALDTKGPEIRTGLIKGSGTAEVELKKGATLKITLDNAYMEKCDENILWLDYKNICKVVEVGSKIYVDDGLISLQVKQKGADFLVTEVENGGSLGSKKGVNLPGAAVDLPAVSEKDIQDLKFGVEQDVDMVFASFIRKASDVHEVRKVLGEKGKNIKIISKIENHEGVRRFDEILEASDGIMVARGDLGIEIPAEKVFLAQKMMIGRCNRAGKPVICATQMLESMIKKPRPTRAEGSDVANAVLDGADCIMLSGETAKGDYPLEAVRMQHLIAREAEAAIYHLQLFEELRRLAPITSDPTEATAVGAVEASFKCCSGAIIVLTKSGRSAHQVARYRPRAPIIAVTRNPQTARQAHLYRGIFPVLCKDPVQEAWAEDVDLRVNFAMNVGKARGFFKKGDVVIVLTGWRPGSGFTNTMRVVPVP
Procedure, shortened: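 Enzyme was run at intermediate activity so both inhibitors and activators could be detected. ATP formed from ADP and PEP by 0.1 nM human PKM2 during a 1 h room-temperature incubation was quantified by coupled luciferase luminescence.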

[14] = target: Alpha-galactosidase A (Homo sapiens) (UniProt P06280); assay: Counterscreen for Glucocerebrosidase Inhibitors: qHTS Assay for Human alpha-Galactosidase at pH 4.5 (AID 992; active means well fitted curve in the direction sought with a large enough effect; an effect the other way counts as inactive or inconclusive)
Sequence of Alpha-galactosidase A (Homo sapiens) (P06280 whole entry, looked up): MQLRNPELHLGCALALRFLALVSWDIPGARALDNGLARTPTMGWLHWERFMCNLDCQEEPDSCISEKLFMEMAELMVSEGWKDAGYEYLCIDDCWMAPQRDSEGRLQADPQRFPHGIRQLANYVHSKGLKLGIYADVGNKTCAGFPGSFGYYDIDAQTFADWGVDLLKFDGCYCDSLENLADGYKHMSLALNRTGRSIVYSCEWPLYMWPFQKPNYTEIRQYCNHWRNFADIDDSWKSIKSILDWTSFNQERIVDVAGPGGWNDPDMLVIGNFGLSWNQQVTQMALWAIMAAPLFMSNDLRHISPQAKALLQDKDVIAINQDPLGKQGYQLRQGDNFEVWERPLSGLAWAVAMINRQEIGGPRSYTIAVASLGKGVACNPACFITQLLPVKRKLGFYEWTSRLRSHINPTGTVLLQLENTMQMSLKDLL
Procedure, shortened: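 Read-out is 4-methylumbelliferone fluorescence (365 nm excitation, 440 nm emission) after a pH 10 NaOH/glycine stop. Reactions held 2 nM enzyme and 80 uM substrate at pH 4.5 for 20 min at room temperature.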

[15] = target: alpha-glucosidase (Oryza sativa, rice) (UniProt Q653V4); assay: Counterscreen for Glucocerebrosidase Inhibitors: qHTS Assay for Rice alpha-Glucosidase at pH 5.0 (AID 997; active means well fitted curve in the direction sought with a large enough effect; an effect the other way counts as inactive or inconclusive)
Procedure, shortened: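 Rice alpha-glucosidase (4 nM final) with 400 uM 4-methylumbelliferyl-alpha-D-glucopyranoside in citrate buffer pH 5.0, 20 min at room temperature, stopped at pH 10; fluorescence 365/440 nm, compounds 0.7 nM–77 uM, AC50 from Hill fits.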

[16] = target: Cytochrome P450 3A4 (Homo sapiens) (UniProt P08684); assay: qHTS Assay for Activators of Cytochrome P450 3A4 (AID 885; active means well fitted curve in the direction sought with a large enough effect; an effect the other way counts as inactive or inconclusive; further: nearly all actives have a fitted effect of over 65% in size)
Procedure, shortened: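 Quantitative HTS format: compounds preincubated with 20nM human CYP3A4 and Luciferin-PPXE substrate at KM, reaction started by NADPH regeneration, stopped after 60 min, luciferase luminescence read 20 min later.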

[17] = qHTS Assay for Identification of Small Molecule Antagonists for NFkB Signaling Pathway (AID 895; active means well fitted inhibition curve with a large enough effect in the signal ratio, with a control signal flat, not every such curve was filed as active; the % refers to the signal ratio)
Procedure, shortened: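 Beta-lactamase reporter read-out (460 and 530 nm emission ratio, 405 nm excitation, 2 hrs substrate loading RT) after 5 hr stimulation with 10 pM TNF alpha in compound-treated NFkB-bla ME-180 cells in low-serum medium.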

[18] = target: Cytochrome P450 2C19 (Homo sapiens) (UniProt P33261); assay: qHTS Assay for Inhibitors and Substrates of Cytochrome P450 2C19 (AID 899; active means well fitted curve in the direction sought with a large enough effect; an effect the other way counts as inactive or inconclusive; further: potency means the concentration at half of the fitted maximal effect; nearly all actives have a fitted effect of over 60% in size)
Procedure, shortened: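 Luminescence readout of luciferin formed from 10uM Luciferin-H EGE (KM level) by 5 nM CYP2C19 in 50mM KPO4. 60 min NADPH-driven reaction at 37C after 10 min compound preincubation; data scaled to 57uM ketoconazole inhibition.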

[19] = qHTS Assay for Identification of Small Molecule Agonists for Thrombopoietin (TPO) Signaling Pathway (AID 917; active means well fitted curve in the direction sought with a large enough effect; an effect the other way counts as inactive or inconclusive)
Procedure, shortened: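 We measured Glycoprotein IIb promoter–luciferase output in IL-3-starved Ba/F3 murine cells expressing the human TPO receptor after 24 hrs at 37 C with compounds and 26 pM TPO.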

[20] = at 7.69 µM (top of the series) unless noted

## CC(C)(C)c1ccc([C@@H](O)CCCN2CCC(C(O)(c3ccccc3)c3ccccc3)CC2)cc1
[1]; at 17.2 µM (top of the series)
  activity change, negative = inhibition: 2.82% (inactive)
[1]; at 38 µM (top of the series)
  activity change, negative = inhibition: 6.21% (inactive)
[2]; at 17.2 µM (top of the series)
  activity change, negative = inhibition: -18.2% (inactive)
[2]; at 38 µM (top of the series)
  activity change, negative = inhibition: -0.347% (inactive)
[3]; at 17.2 µM (top of the series)
  activity, negative = inhibition: -5.86% (inactive)
[3]; at 38 µM (top of the series)
  activity, negative = inhibition: 9.55% (inactive)
[4]
  Potency: > 46 µM (inactive) and > 20.6 µM (inactive)
[5]
  Potency: > 46 µM (inactive) and > 20.6 µM (inactive)
[6]
  Potency: inactive
[7]
  Potency: 2 µM (active) and inactive

## CC(C)/C(=N/[N+](C)(C)C)c1ccccc1
[1]; [20]
  activity change, negative = inhibition: 3.83% (inactive)
[8]
  activity change, negative = inhibition: -16.2% [at 2.29 µM] (inactive)
[2]; [20]
  activity change, negative = inhibition: -1.16% (inactive)
[3]; [20]
  activity, negative = inhibition: 0.141% (inactive)
[4]
  Potency: > 46 µM (inactive)
[5]
  Potency: > 9.22 µM (inactive)
[6]
  Potency: inactive
[7]
  Potency: inactive

## N=c1ccn2c(n1)O[C@@H]1[C@@H](O)[C@H](CO)O[C@H]12
[1]; [20]
  activity change, negative = inhibition: -4.43% [at 38 µM] (inactive)
[8]
  Potency: inactive
[2]; [20]
  activity change, negative = inhibition: -5.26% [at 38 µM] (inactive)
[3]; [20]
  activity, negative = inhibition: 0.604% [at 38 µM] (inactive)
[4]
  Potency: > 46 µM (inactive)
[5]
  Potency: > 46 µM (inactive)
[6]
  Potency: inactive
[7]
  Potency: inactive
[9]
  outcome: inactive
[10]
  Potency: inactive
[11]
  Potency: inactive
[12]
  outcome: inactive
[13]
  outcome: inactive
[14]
  outcome: inactive
[15]
  Potency: inactive

## CN1CC[C@@]2(CCN3CCc4c(oc5ccccc45)[C@@H]3C2)N(C)C1=O
[1]; [20]
  activity change, negative = inhibition: 18% [at 38 µM] (inactive)
[8]
  Potency: inactive
[2]; [20]
  activity change, negative = inhibition: -21.7% [at 38 µM] (inactive)
[3]; [20]
  activity, negative = inhibition: -5.91% [at 38 µM] (inactive)
[4]
  Potency: > 46 µM (inactive)
[5]
  Potency: > 46 µM (inactive)
[6]
  Potency: inactive
[7]
  Potency: inactive
[9]
  outcome: inactive
[16]
  Potency: inactive
[17]
  Potency: inactive
[12]
  outcome: inactive
[13]
  outcome: inactive
[14]
  outcome: inactive
[15]
  Potency: inactive

## O=[N+]([O-])c1ccc(S(=O)(=O)Cc2ccccc2)c2nonc12
[3]; [20]
  activity, negative = inhibition: -2.97% (inactive)
[4]
  Potency: > 46 µM (inactive)
[5]
  Potency: > 9.22 µM (inactive)
[6]
  Potency: inactive
[7]
  Potency: inactive
[10]
  Potency: 0.316 µM (active)
[18]
  Potency: 3.16 µM (active)

## NC(=S)NCCC[C@@H](N)C(=O)O
[1]; [20]
  activity change, negative = inhibition: 4.46% [at 38 µM] (inactive)
[8]
  Potency: inactive
[2]; [20]
  activity change, negative = inhibition: 4.17% [at 38 µM] (inactive)
[3]; [20]
  activity, negative = inhibition: -8.44% [at 38 µM] (inactive)
[4]
  Potency: > 46 µM (inactive)
[5]
  Potency: > 46 µM (inactive)
[6]
  Potency: inactive
[7]
  Potency: inactive
[9]
  outcome: inactive
[16]
  Potency: inactive
[17]
  Potency: inactive
[19]
  outcome: inactive
[11]
  Potency: inactive
[13]
  outcome: inactive
[14]
  outcome: inactive
[15]
  Potency: inactive

From PubChem BioAssay (NCATS)
